Shown is part of a subset that was picked to be rich in hits.
ALOX12 inh: Primary qHTS assay for inhibitors of human arachidonate 12S-lipoxygenase (ALOX12): Round 2 | purified 12hLO, xylenol orange hydroperoxide absorbance | Potency, µM (highest dose often 108 µM), without a hit: top-dose activity change, negative = inhibition, usual class: inhibitors | 1.1% of 580,000 active | AID 1671190, 2021; note: potency is the fitted concentration of half-maximal effect
Target sequence (P18054 whole entry, looked up): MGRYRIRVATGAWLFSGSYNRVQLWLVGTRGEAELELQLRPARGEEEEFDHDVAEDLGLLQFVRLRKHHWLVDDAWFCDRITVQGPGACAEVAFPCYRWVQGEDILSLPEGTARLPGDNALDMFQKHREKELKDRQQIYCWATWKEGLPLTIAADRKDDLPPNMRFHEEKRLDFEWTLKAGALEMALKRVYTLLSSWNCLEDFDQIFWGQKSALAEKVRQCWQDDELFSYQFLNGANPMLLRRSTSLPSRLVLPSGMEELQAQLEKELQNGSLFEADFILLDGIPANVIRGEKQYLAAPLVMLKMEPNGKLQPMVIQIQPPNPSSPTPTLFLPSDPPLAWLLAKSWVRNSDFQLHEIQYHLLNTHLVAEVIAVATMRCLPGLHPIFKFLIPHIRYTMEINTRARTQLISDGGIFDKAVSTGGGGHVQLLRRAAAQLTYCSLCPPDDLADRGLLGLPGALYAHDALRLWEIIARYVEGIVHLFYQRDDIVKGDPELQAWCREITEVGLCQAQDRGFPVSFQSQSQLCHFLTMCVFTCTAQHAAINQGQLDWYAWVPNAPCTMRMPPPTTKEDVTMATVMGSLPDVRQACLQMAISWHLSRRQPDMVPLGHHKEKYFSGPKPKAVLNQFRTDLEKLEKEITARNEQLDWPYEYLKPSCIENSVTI
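Purified human 12hLO (150 nM final) in 25 mM Hepes, 0.01% Triton X-100, pH 7.0 was preincubated 15 min at room temperature with compound. Then 40 uM arachidonic acid was added, 30 min. Hydroperoxide was read by Fe-XO absorbance ratio 573/405 nm.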
HT1080 IDH1KD tx: qHTS for induction of synthetic lethality in tumor cells producing 2HG: qHTS for the HT-1080-IDH1KD cell line | HT-1080 IDH1 knockdown viability, ATP luminescence, 48 h | Potency, µM (doses to about 46.1 µM), without a hit: at the highest dose activity, negative = toxicity, actives largely listed as cytotoxic | 2% of 360,000 active | AID 686971, 2013;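 note: potency is the fitted concentration of half-maximal effect; 0% = DMSO wells and -100% = cell-free medium wells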
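IDH1KD HT-1080 cells, 750/well, RPMI + 5% FBS; compound pinned after 2 h settling; 48 h, 37 °C; CellTiter-Glo luminescence; % activity normalised to DMSO and no-cell wells; curves fitted, classed by r2 and efficacy.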
TDP1 cell noCPT: qHTS for Inhibitors of human tyrosyl-DNA phosphodiesterase 1 (TDP1): qHTS in cells in absence of CPT. DT40 Tdp1-/- hTDP1 cells, no CPT, ATP luminescence, 48 h. Potency, µM (series often up to 46.2 µM), for the others: at the top dose activity change, negative = growth inhibition, most hits filed as inhibitors. 15% of 420,000 active; note: potency is the fitted concentration of half-maximal effect; nearly all actives have a fitted effect of over 55% in size
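Readout: luminescence from CellTiter-Glo after 30 min in the dark at RT. Cells: DT40 Tdp1-/- with stable hTDP1, 400/well. Exposure: compounds alone, ≥48 hr, 37 °C.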
HT1080-NT tox: qHTS for induction of synthetic lethality in tumor cells producing 2HG: qHTS for the HT-1080-NT fibrosarcoma cell line; HT-1080-NT fibrosarcoma viability, CellTiter-Glo ATP luminescence, 48 h; Potency, µM (series often up to 46.1 µM), without a hit: at the highest dose activity, negative = less viability, hits mostly cytotoxic; 1.6% of 360,000 active; AID 686970, 2013;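 note: NT is the 2HG producing partner of a matched IDH1 knockdown line; potency is the fitted concentration of half-maximal effect; 0% = DMSO-treated cells and -100% = media-only wells without cells; nearly all actives have a fitted effect of over 55% in size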
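Viability of the 2HG-overproducing fibrosarcoma line after 48 hours of compound exposure at 37 degrees C was determined by luminescence with CellTiter-Glo, and concentration-effect curves were then fitted and categorized.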
IL-1B inflam inh: qHTS for Inhibitors of Inflammasome Signaling: IL-1-beta AlphaLISA Primary Screen; activity change, % at 57.5 µM; THP-1 LPS/ATP IL-1B secretion, AlphaLISA, 16 h; hits give low values; 4.7% of 360,000 active; in the data active = activity change below about -50%; inconclusive = mostly about -30% to -49%
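Secreted IL-1B measured by AlphaLISA bead assay after 16 h compound exposure of THP-1 cells; compounds (final up to 57.5 uM) added 1 h before LPS (250 ng/mL) and ATP (1.25 mM) stimulation; lower signal means less secretion.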
DT40 TDP1 CPT: qHTS for Inhibitors of human tyrosyl-DNA phosphodiesterase 1 (TDP1): qHTS in cells in presence of CPT; chicken DT40 Tdp1-/-;hTDP1 cells + 20 nM CPT, ATP luminescence, 48 h; 12% of 420,000 active; Potency, µM (doses to about 46.2 µM), for inactives: at the highest dose activity change, negative = growth inhibition, most hits filed as inhibitors; AID 686979, 2013; note: potency is the fitted concentration of half-maximal effect; nearly all actives have a fitted effect of over 55% in size
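Cell growth measured by CellTiter-Glo luminescence after a minimum 48 h, 37 C compound exposure with 20 nM CPT in Tdp1-knockout DT40 cells stably expressing hTDP1, seeded 400/well; qHTS titration format.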
* hit, by the source's call; ! = not active in a repeat; [ ] = dose if it differs, or a comment. Unless noted, calls come from the whole dose curve; as a rule, active = well fitted curve in the direction sought with a large enough effect; inconclusive = small, poorly fitted or top-dose-only effect, or another doubt; inactive = no such curve, though single readings can be large; an effect the other way counts as inactive or inconclusive. Unless noted, % is set by controls: 0 for no effect and ±100 for the full control effect.

`CC(=O)N1CCCc2cc(S(=O)(=O)N(Cc3ccccc3)C(C)C)ccc21` gave ALOX12 inh -5.0%, TDP1 cell noCPT 16.4µM* and DT40 TDP1 CPT 14.6µM*.
For O=C(c1cc2c(s1)CN(C1CCCC1)C2)N1CCCCCC1 the results were ALOX12 inh 322.0%.
O=C1NCc2ccccc2CC12CCCN2CC1CC=CCC1 (stereo unspecified) was read as ALOX12 inh 15.0%[6.33 µM].
For CCCN(CCC)c1ncnc2c1cnn2-c1ccc(OC)cc1 the results were ALOX12 inh -10.4%, HT1080 IDH1KD tx 8.2%, TDP1 cell noCPT inconclusive, HT1080-NT tox 4.3%, IL-1B inflam inh -65.4* and DT40 TDP1 CPT inconclusive.
O=C(c1cc(C(F)(F)F)cc(C(F)(F)F)c1)N1CCC2(CC1)CN(c1ccccn1)C2 was read as ALOX12 inh inconclusive, TDP1 cell noCPT 5.17µM* and DT40 TDP1 CPT 4.61µM*.
Screening CN(CCc1ccccc1)C(=O)c1ccc(NC(=O)Cc2ccc(NC(=O)C3CCN(C(=O)C4CCCCC4)CC3)cc2)cc1 returned ALOX12 inh 5.9%, HT1080 IDH1KD tx inconclusive, TDP1 cell noCPT 16.4µM*, HT1080-NT tox -20.3%, IL-1B inflam inh 2.1 and DT40 TDP1 CPT inconclusive.
Screening CCC(=O)NC(=S)Nc1ccc(NC(=O)c2ccc(Br)o2)cc1 returned ALOX12 inh -8.4%, HT1080 IDH1KD tx 4.6%, TDP1 cell noCPT inconclusive, HT1080-NT tox -8.4%, IL-1B inflam inh -54.3* and DT40 TDP1 CPT -10.3%.
`CCC/C=C/c1ccc(CN2C(C)C(=O)N(Cc3cn(CCOCOC)nn3)CCS2(=O)=O)cc1` (stereo unspecified) gave ALOX12 inh -6.8%, HT1080 IDH1KD tx 10.1%, TDP1 cell noCPT inconclusive, HT1080-NT tox 1.2%, IL-1B inflam inh 12.4 and DT40 TDP1 CPT -12.7%.
Screening O=C(Cn1nnc2ccccc21)c1cccc([N+](=O)[O-])c1 returned ALOX12 inh -11.9%, HT1080 IDH1KD tx 13.8%, TDP1 cell noCPT -15.5%, HT1080-NT tox 9.8%, IL-1B inflam inh 0.0 and DT40 TDP1 CPT -10.2%.
Screening CCOc1cc(N2CCOCC2)c(OCC)cc1NC(=O)c1ccc(C)cc1 returned ALOX12 inh -2.2%, HT1080 IDH1KD tx -9.8%, TDP1 cell noCPT 9.2µM*, HT1080-NT tox -6.1%, IL-1B inflam inh 6.3 and DT40 TDP1 CPT inconclusive.
Cc1ccc(CCNC(=O)c2c3c(nc4ccccc24)C(=O)N(C2CCCCC2)C3)cc1 was read as ALOX12 inh -15.6%, TDP1 cell noCPT 10.3µM* and DT40 TDP1 CPT 20.6µM*.
For COCCc1noc([C@@H]2CN(Cc3ccc(F)cc3)C[C@H]2CO)n1 the results were ALOX12 inh 40.7%.
O=C(CCC1CCN(C(=O)c2ccccc2F)CC1)NC1CC1 was read as ALOX12 inh -7.0%.
For COc1cccc(NC(=O)CSc2ccc(-c3sc(C)nc3C)nn2)c1 the results were ALOX12 inh -12.8%, HT1080 IDH1KD tx -15.1%, TDP1 cell noCPT 14.6µM*, HT1080-NT tox -10.8%, IL-1B inflam inh -20.4 and DT40 TDP1 CPT 14.6µM*.
For Cc1cc(Cl)cc(Cl)c1OCCOc1cccc2cccnc12 the results were ALOX12 inh 157.4%, HT1080 IDH1KD tx inconclusive, TDP1 cell noCPT inconclusive, HT1080-NT tox inconclusive, IL-1B inflam inh -21.8 and DT40 TDP1 CPT 23.1µM*.
For CCCNC(=O)c1cc(C2CCCCN2C(=O)c2ccc(C(C)C)cc2)on1 (stereo unspecified) the results were ALOX12 inh 9.5%, HT1080 IDH1KD tx 13.8%, TDP1 cell noCPT 10.3µM*, HT1080-NT tox -2.9%, IL-1B inflam inh -9.2 and DT40 TDP1 CPT 20.6µM*.
NC(=S)N=Nc1c(O)[nH]c2ccccc12 was read as ALOX12 inh -25.5%, HT1080 IDH1KD tx -0.2%, TDP1 cell noCPT -9.9%, HT1080-NT tox -1.6%, IL-1B inflam inh -9.7 and DT40 TDP1 CPT 13.3%.
Screening O=C(Cc1ccc(Cl)cc1)Nc1ccc(-c2cc3ccccc3oc2=O)c(Cl)c1 returned ALOX12 inh -7.9%, HT1080 IDH1KD tx 6.51µM*, TDP1 cell noCPT 2.91µM*, HT1080-NT tox 6.51µM*, IL-1B inflam inh 23.2 and DT40 TDP1 CPT 5.17µM*.
For Cc1cccc(NC(=O)c2ccccc2NC(=O)c2nc(-c3ccccc3)oc2C)c1 the results were ALOX12 inh 35.5µM*.
Nc1ccc(N=Nc2ccccc2)c(N)n1 was read as ALOX12 inh inconclusive, HT1080 IDH1KD tx -0.7%, TDP1 cell noCPT 10.6µM*!, HT1080-NT tox 2.5%, IL-1B inflam inh -19.6 and DT40 TDP1 CPT 9.44µM*!.
`Cc1sc(-n2cccc2)c(C(C)NC(=O)Nc2ccccc2Cl)c1C` (stereo unspecified) gave ALOX12 inh -13.8%, TDP1 cell noCPT inconclusive and DT40 TDP1 CPT inconclusive.
`O=S(=O)(c1cc(F)ccc1F)N1CCN(Cc2ccc3c(c2)CCO3)CC1` gave ALOX12 inh -7.1%.
O=[N+]([O-])c1c(Cl)cc(Cl)cc1Cl was read as ALOX12 inh -3.1%.
Screening Cc1cc(C(=O)Nc2cccc3ccccc23)c(C)o1 returned ALOX12 inh 22.0%, HT1080 IDH1KD tx -0.2%, TDP1 cell noCPT -22.2%, HT1080-NT tox 6.1%, IL-1B inflam inh -11.2 and DT40 TDP1 CPT 23.1µM*.
For c1cncc(CNc2ncncc2-c2cccnc2)c1 the results were ALOX12 inh inconclusive, TDP1 cell noCPT 9.4% and DT40 TDP1 CPT 13.3%.
Screening CCCn1nc2cc(C(=O)NCc3ccc(C)cc3)ccc2c1OC returned ALOX12 inh -8.0%, HT1080 IDH1KD tx 14.7%, TDP1 cell noCPT -26.6%, HT1080-NT tox 28.8%, IL-1B inflam inh -18.5 and DT40 TDP1 CPT inconclusive.
